Screens from PubChem.
POLK inh: DNA polymerase kappa (human) inhibition; Q9UBT6; actives 0.53% (n = 400,000); Potency, µM (doses to about 107 µM), usual class: inhibitors; purified Pol kappa, fluorescent DNA synthesis assay, 10 min
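Kinetic fluorescence readout at 0 and 10 min followed reaction start with substrate at 50 nM final. Beforehand, enzyme (10 nM Pol kappa) stood 15 min with compound at room temperature; buffer-only wells were negative controls.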
POLB inh: DNA polymerase beta (human) inhibition. P06746. Pol beta primer extension/strand displacement, fluorescence kinetic. Potency, µM (series often up to 114 µM), most hits filed as inhibitors. actives 1.3% (n = 340,000)
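10 nM enzyme + cpd, 15 min RT; start with substrate 50 nM final; read 0 min and after 10 min RT. Corrected, normalized data; 4-parameter Hill curve fit.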
GLS inh: inhibitors of human glutaminase (GLS) | GLS enzymatic activity, qHTS titration | O94925 | Potency, µM (top dose mostly 45.5 µM), most hits filed as inhibitors | actives 0.21% (n = 410,000)
Target sequence (O94925 whole entry, looked up): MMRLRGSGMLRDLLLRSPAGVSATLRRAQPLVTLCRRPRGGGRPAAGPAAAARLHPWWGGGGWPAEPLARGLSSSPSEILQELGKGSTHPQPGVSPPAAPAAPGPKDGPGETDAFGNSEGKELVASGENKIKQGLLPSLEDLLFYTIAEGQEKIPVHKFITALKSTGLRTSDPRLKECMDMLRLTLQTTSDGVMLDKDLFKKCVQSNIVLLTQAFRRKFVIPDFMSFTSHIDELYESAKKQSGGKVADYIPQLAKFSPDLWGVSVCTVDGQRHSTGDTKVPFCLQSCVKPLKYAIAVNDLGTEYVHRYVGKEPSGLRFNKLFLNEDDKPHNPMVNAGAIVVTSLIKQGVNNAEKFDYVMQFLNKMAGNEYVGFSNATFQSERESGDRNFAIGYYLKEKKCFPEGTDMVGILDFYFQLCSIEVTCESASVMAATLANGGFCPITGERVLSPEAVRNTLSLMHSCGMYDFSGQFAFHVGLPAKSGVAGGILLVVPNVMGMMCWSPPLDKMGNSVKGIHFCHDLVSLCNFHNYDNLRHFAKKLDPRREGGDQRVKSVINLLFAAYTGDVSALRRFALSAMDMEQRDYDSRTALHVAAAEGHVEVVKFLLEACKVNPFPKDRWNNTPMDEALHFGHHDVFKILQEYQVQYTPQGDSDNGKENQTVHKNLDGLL
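Two-point fluorescence kinetic (t0, 30 min RT) for hKGA; glutamate detected via glutamate oxidase–HRP–Amplex Red. Substrate: 1 mM L-glutamine solution; buffer 45 mM KH2PO4, pH 8.2.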
APEX1 inh: APE1 (human) endonuclease inhibition | Potency, µM (top dose mostly 65.8 µM), actives largely listed as inhibitors | actives 0.35% (n = 350,000) | recombinant APE1, TAMRA/BHQ-2 abasic DNA cleavage fluorescence; also: nearly all actives have a fitted effect of over 55% in size
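Kinetic fluorescence read (525 ex/598 em nm, three reads 60 s apart) of AP-site incision; signal = third minus first read. Enzyme 0.75 nM, dual-labelled THF duplex 50 nM, compound preincubation 15 min RT.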
POLI inh: DNA polymerase iota (human) inhibition. Q9UNA4. Pol iota fluorescent replication assay, 10 min. actives 1% (n = 390,000). Potency, µM (series often up to 115 µM), most hits filed as inhibitors
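Pol iota at 10 nM preincubated 15 min with compounds at room temperature; reaction started with fluorescent substrate, 50 nM final. Fluorescence read kinetically at 0 and 10 min; buffer-only wells as negative control.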
POLH inh: DNA polymerase eta (human) inhibition; Q9Y253; recombinant Pol eta, fluorescent DNA replication assay; Potency, µM (series often up to 114 µM), usual class: inhibitors; actives 1.2% (n = 390,000)
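Pol eta (10 nM) was preincubated with compounds for 15 min at room temperature, after which fluorescent replication substrate (50 nM final) was added to start the reaction. Fluorescence was read kinetically at 0 and 10 min.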
Each line names hits and unclear results; the compound was inactive in the other large screens; ! = a repeat was not active. This is a sample that favours compounds with a hit; in the whole collection about 2.4% have one here. Calls follow the shape of the dose curve; as a rule, active = well fitted curve in the direction sought with a large enough effect; inconclusive = small, poorly fitted or top-dose-only effect, or another doubt; inactive = no such curve, though single readings can be large; an effect the other way counts as inactive or inconclusive.

COc1cccc(C(=O)CN2CCN(S(=O)(=O)c3ccc(Cl)cc3)CC2)c1	none (no result: APEX1 inh)
Cc1ccnc(NC(=O)Nc2ccc3c(c2)N(C)C(=O)CS3)c1	APEX1 inh inconclusive
Cc1cc(C)c(S(=O)(=O)NCCc2csc3nc(-c4ccc(Cl)cc4)nn23)c(C)c1	none (no result: APEX1 inh)
CC(C)(C)c1cc(CN2CCN(CCO)CC2)cc(C(C)(C)C)c1O	POLB inh 0.891µM
c1cc(N2CCCCC2)nc(N2CCCCC2)n1	none (no result: POLB inh, APEX1 inh)
Cc1ccc(/C=N/n2c(-c3ccccn3)n[nH]c2=S)o1	POLI inh 50µM
O=C(OCc1cc(=O)n2c(n1)sc1ccccc12)c1ccc(O)cc1O	POLK inh 79.4µM, POLB inh 2.82µM, APEX1 inh inconclusive, POLI inh 39.8µM, POLH inh inconclusive
Cc1cccc(N2CCN(C(=O)c3noc4c3COc3ccc(C)cc3-4)CC2C)c1 (stereo unspecified)	POLK inh inconclusive, POLI inh 50µM!
CC(C)(C)c1csc(N/N=C/c2cccnc2)n1	GLS inh 11.2µM
O=C(NC1CCCCCC1)c1ccc(CS(=O)Cc2ccccc2Cl)o1 (stereo unspecified)	none
COC/C=C/C1=CC2=CC(=O)C(C)(OC(=O)c3cnc4ccccc4n3)C(=O)C2=CN1Cc1ccccc1 (stereo unspecified)	POLB inh 10µM, POLI inh inconclusive, POLH inh 28.2µM
Cc1ccc(-c2nc3s/c(=C\c4ccco4)c(=O)n3n2)cc1	POLB inh 28µM, APEX1 inh inconclusive, POLI inh 25µM, POLH inh 89µM
COc1ccc(-c2ccc3c(c2)C2CC3CCN2)cc1 (stereo unspecified)	GLS inh 15.8µM (no result: POLB inh, APEX1 inh)
O=C(O)CCC(=O)NNc1ncnc2ccccc12	none
O=C(O)/C=C/C(=O)Nc1ccc(Cl)c(C(=O)O)c1	POLB inh inconclusive, APEX1 inh inconclusive, POLI inh inconclusive, POLH inh 45µM
N#Cc1ccc(CSc2nnc(-c3ccccc3)n2Cc2ccco2)cc1	none
CCN(CC)c1ccc(NC(=O)Nc2ccccc2)cc1	GLS inh 13µM
CN1CCc2c(sc(NC(=O)CSc3ccccc3)c2-c2nc3ccccc3s2)C1	none (no result: APEX1 inh)
COc1cc(OC)cc(C(=O)NCC(=O)OCC(=O)Nc2ncc(Cl)cc2Cl)c1	POLH inh inconclusive
CC1(C)C=Cc2c(c3c(c4c(=O)c(-c5ccc(O)cc5)coc24)OC(C)(C)CC3)O1	POLB inh 11.2µM
COc1ccc(-c2c(-c3ccc(OCC(=O)NN)cc3O)n[nH]c2C(F)(F)F)cc1	none
COC(=O)CSc1ncnc2c1sc1nc(-c3ccco3)c3c(c12)CC(C)(C)OC3	POLB inh inconclusive (no result: POLK inh, GLS inh, POLI inh, POLH inh)
O=C(CCS(=O)(=O)c1ccc(Br)cc1)NCc1ccc(F)cc1	POLK inh inconclusive, POLB inh inconclusive, GLS inh inconclusive, POLH inh 39.8µM
O=C(Cc1c(F)cccc1Cl)N1CCOCC1	none
COc1ccc(/C=N/Nc2nc(-c3cccnc3)nc3ccccc23)cc1OC	POLB inh inconclusive
Cn1ncc(C#N)c1/N=C/N1CCCCC1	none
Cc1cc(C)cc(CSCC(=O)N/N=C/c2ccc(OCC(=O)NCc3ccco3)cc2)c1	POLB inh 25.1µM, POLI inh inconclusive
CCN(CC)CCn1c2ccccc2c2cnc(N=CN(C)C)c(C#N)c21	POLB inh 20µM, APEX1 inh inconclusive, POLI inh inconclusive, POLH inh inconclusive
CCS(=O)(=O)c1ccc2oc(SCC(=O)c3ccco3)nc2c1	POLI inh inconclusive, POLH inh 15.8µM
CC(=O)OCCNc1cc(N2CCN(C)CC2)c2noc3c2c1C(=O)c1ccccc1-3	none
CCOc1ccc2oc(C(=O)NNC(=O)c3ccccc3O)c(C)c2c1	POLI inh inconclusive, POLH inh 79.4µM (no result: POLB inh)
OCCSc1nc(-c2ccccc2)nc2ccc(F)cc12	POLK inh inconclusive, POLB inh inconclusive, APEX1 inh inconclusive, POLI inh 79µM
Cn1c(Cl)nc2ccccc21	none
Cc1ccc(-n2sc3ccccc3c2=O)cc1S(=O)(=O)N1CCCCC1	GLS inh 6.3µM, POLI inh inconclusive
COc1ccc(OC)c2nc3c(C(=O)NCCN(C)C)cccc3nc12	POLK inh inconclusive, POLI inh inconclusive, POLH inh inconclusive (no result: POLB inh, APEX1 inh)
O=S(=O)(O)c1ccc(NN=Cc2ccccc2O)cc1	POLI inh inconclusive, POLH inh 32µM (no result: POLB inh, APEX1 inh)
CCC(=S)/C=C1\Sc2ccc3ccccc3c2N1CCCS(=O)(=O)O	POLB inh inconclusive (no result: POLK inh, GLS inh, POLI inh, POLH inh)
COc1cc(/C=N/NC(=O)COc2ccc(-n3cnnn3)cc2)ccc1OCC(N)=O	POLK inh inconclusive, POLB inh 16µM, POLI inh inconclusive
c1coc(C2Nc3ccccc3C3OCCC23)c1 (stereo unspecified)	none
Cc1[nH]nc2c1C(c1ccsc1)C(C#N)=C(N)O2 (stereo unspecified)	none
O=c1c(-c2ccccc2)nc2cnc(Nc3ccccc3)nc2n1C[C@H]1CCCO1	none (no result: POLB inh, GLS inh, POLI inh, POLH inh)
Cc1cc(SCC(=O)NC(=O)NCc2ccco2)nc2c(C)cccc12	POLB inh 16µM, APEX1 inh inconclusive, POLI inh inconclusive
CCOc1ccc(NC(=O)CN(C)C(=O)c2cc(-c3ccco3)nc3ccccc23)cc1OCC	none (no result: POLB inh, APEX1 inh)
C=CCn1c(CNC(=O)CCC)nc2ccccc21	none (no result: POLB inh, APEX1 inh)
O=C(Nc1ccc(F)cc1)C(=O)C1C(=O)Nc2ccccc21 (stereo unspecified)	POLI inh 89µM
CCOc1ccccc1CN1CCN(S(=O)(=O)CC)CC1	none
COc1ccc(/C=C(/NC(=O)c2cccs2)C(=O)NCc2ccco2)cc1OC	none
O=C(COC(=O)c1ccc([N+](=O)[O-])o1)NCCc1ccccc1	POLI inh 44.7µM, POLH inh 79.4µM (no result: POLB inh)
CCNS(=O)(=O)c1ccc2nc(NC(=O)c3cccnc3)sc2c1	none
C/C(=N/NS(=O)(=O)c1ccc(C)cc1)c1c[nH]c2ccccc12	POLB inh inconclusive
O=C1NC(c2ccccc2)=N/C1=C/c1ccco1	POLK inh inconclusive, POLB inh 28.2µM
CC(=O)C1(O)Cc2c(O)c3c(c(O)c2C(OC2CC(N)C(O)C(C)O2)C1)C(=O)c1c(O)cccc1C3=O (stereo unspecified)	POLK inh 7.1µM, POLI inh inconclusive (no result: POLB inh, APEX1 inh, POLH inh)
N#C/C(=C\c1ccc(O)c([N+](=O)[O-])c1)c1nc2ccccc2s1	POLB inh 50.1µM, POLI inh inconclusive, POLH inh 20µM
